Compound activity: PubChem, National Center for Advancing Translational Sciences (NCATS)
hNpr1 antagonist: human Npr1 receptor antagonism; P16066; HEK293 hNpr1 GloSensor cGMP, ANP-stimulated luminescence; Potency, µM (top dose mostly 46.3 µM), for inactives: at the highest dose activity change, negative = inhibition, usual class: inhibitors; 76,000 compounds, 1.6% hits; AID 1347048; calls by dose curve; also: nearly all actives have a fitted effect of over 60% in size
Target sequence (P16066 whole entry, looked up): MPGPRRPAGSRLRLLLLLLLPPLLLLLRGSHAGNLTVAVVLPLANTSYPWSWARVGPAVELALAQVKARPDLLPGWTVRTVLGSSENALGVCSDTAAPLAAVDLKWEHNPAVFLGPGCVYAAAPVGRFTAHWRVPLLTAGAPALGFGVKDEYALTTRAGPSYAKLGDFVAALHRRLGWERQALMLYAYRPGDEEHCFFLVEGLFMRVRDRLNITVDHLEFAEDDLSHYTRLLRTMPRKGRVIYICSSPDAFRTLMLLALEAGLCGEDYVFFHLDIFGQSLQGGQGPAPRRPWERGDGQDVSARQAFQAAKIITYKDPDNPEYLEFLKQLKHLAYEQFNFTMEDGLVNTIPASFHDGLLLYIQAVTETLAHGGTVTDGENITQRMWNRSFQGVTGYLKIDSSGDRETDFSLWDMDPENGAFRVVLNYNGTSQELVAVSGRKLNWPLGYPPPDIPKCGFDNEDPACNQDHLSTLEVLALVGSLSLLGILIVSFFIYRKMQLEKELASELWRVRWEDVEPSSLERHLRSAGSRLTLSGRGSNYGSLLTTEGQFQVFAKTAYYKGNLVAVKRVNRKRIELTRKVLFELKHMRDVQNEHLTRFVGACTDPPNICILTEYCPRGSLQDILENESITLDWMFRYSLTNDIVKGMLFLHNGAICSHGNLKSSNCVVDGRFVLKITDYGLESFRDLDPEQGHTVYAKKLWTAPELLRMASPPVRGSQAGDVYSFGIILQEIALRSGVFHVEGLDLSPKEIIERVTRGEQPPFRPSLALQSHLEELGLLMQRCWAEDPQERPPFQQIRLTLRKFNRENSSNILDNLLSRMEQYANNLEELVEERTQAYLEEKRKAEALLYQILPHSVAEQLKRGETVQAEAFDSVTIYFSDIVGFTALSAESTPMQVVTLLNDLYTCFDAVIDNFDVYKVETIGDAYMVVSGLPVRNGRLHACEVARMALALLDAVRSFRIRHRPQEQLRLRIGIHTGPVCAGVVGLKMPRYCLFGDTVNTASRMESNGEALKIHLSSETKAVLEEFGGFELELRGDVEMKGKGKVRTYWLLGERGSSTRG
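HEK293 cells stably expressing human Npr1 and cGMP GloSensor pGS-40F, loaded 2 h with 2% GloSensor reagent, given compound 30 min at room temperature. Luminescence read before and 20 min after 0.1 nM hNppA.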
HEK cytotox: HEK 293 cell cytotoxicity. AID 1345083. 94,000 compounds, 6.6% hits. HEK 293 viability, ATP luminescence (CellTiter-Glo), 48-72 h. Potency, µM (highest dose often 115 µM), without a hit: at the highest dose activity change, negative = cytotoxicity, hits mostly inhibitors; also: nearly all actives have a fitted effect of over 60% in size
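HEK 293 seeded at 250 cells/well receive compound via pintool. After 48 or 72 hr at 37 degree Celsius, 5% CO2 and 95% humidity, CellTiter-Glo is dispensed and luminescence read following 10 min at room temperature.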
3T3 cytotox: kills NIH 3T3 cells | NIH 3T3 viability, CellTiter-Glo ATP luminescence, 48-72 h | Potency, µM (doses to about 96.7 µM), for inactives: top-dose activity change, negative = cytotoxicity, hits mostly inhibitors | 94,000 compounds, 4.3% hits | AID 1345082; also: nearly all actives have a fitted effect of over 55% in size
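Cytotoxicity was measured by CellTiter-Glo ATP luminescence after 48 or 72 h compound exposure at 37 °C. Mouse NIH 3T3 fibroblasts were seeded at 400 cells/well and dosed by 23 nL pin transfer.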
FLuc inh: blocks purified firefly luciferase enzyme activity | 76,000 compounds, 2.5% hits | purified P. pyralis luciferase, luminescence, biochemical | P08659 | Potency, µM (series often up to 115 µM), most hits filed as inhibitors; also: nearly all actives have a fitted effect of over 65% in size
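Cell-free enzyme assay, 10nM P. pyralis luciferase, luciferin and ATP each at 10uM. Inhibition profiled over a 6-point titration, read as luminescence.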
* marks the source's active call; other numbers are inactive results; i = inactive; ? = inconclusive; · = not tested or not shown; ! = repeats disagree; [ ] = dose if it differs, or a comment. Shown are actives, neighbours in structure and some others; about 11% of the full set was active somewhere. Unless noted, calls follow the shape of the dose curve; as a rule, active = well fitted curve in the direction sought with a large enough effect; inconclusive = small, poorly fitted or top-dose-only effect, or another doubt; inactive = no such curve, though single readings can be large; an effect the other way counts as inactive or inconclusive. % is scaled to controls: 0 for no effect and ±100 for the full control effect; potency is read from the fitted curve at half-maximal effect.

SMILES	hNpr1 antagonist	HEK cytotox	3T3 cytotox	FLuc inh
O=C(NC1CC1)c1nc(-c2cccnc2)c2ccccn12	·	-9.7%[172 µM]	44.7µM*	·
COc1cncc(-c2nc(-c3c(C)noc3C)cc3c2cc(C)n3CCN(C)C)c1	-5.7%[70.6 µM]	89.1µM*	22.4µM*	i
CC(C)CNC(=O)c1ccc2nnc(-c3cccnc3)n2c1	·	4.0%[172 µM]	-9.2%[138 µM]	·
Cc1cccc2nc(C(=O)N3CCn4nc(Cc5ccccc5)cc4C3)cn12	?	44.7µM*	?	i
COc1ccccc1C(=O)N1CCC(OCC2CC2)C1 (stereo not drawn)	·	i	-8.8%	·
COc1ccc(NC(=O)Cn2c(-c3ccccc3)nc(C)c(CCO)c2=O)cc1OC	-4.0%	?	?	i
Cc1noc(C)c1-c1cc2c(cc(C)n2C)c(N2CCN(Cc3ccccc3)CC2)n1	-0.5%[70.6 µM]	?	44.7µM*	i
Cc1c(-c2ccccc2F)[nH]c2ccc(CNS(=O)(=O)C3CC3)cc12	?	35.5µM*	?	?
CCCN1CCC2(CCN(C(=O)c3ccccc3C)CC2)Oc2ccccc21	26.1%	?	?	i
COc1ccc(-c2nc(C3CC3)nc3c2CN([S+](=O)([O-])c2cccs2)CC3)cc1	·	-28.1%	?	·
COc1ccc(-c2nc(-c3c(C)noc3C)cc3c2cc(C)n3CCN(C)C)cc1OC	-16.4%[70.6 µM]	89.1µM*	?	i
Fc1ccc(CN2CC(N3CCc4ccccc43)C2)cc1	·	-16.4%[172 µM]	-10.3%[138 µM]	·
CCc1c(-c2nc(C3CCOC3)no2)[nH]c2ccccc12 (stereo not drawn)	-7.5%	?	?	i
N[C@@H]1CCN(Cc2ccccc2OCc2ccc(Cl)cc2)C[C@H]1O	0.0%	22.4µM*	28.2µM*	i
Cc1nc(-c2cccc(Cl)c2)n(CC(=O)Nc2cccc(C(C)C)c2)c(=O)c1CCO	-7.7%	?	25.1µM*	i
COc1ccc(-c2ccnc(N[C@H]3CO[C@H]4[C@@H]3OC[C@@H]4NC(=O)c3ccc4c(c3)OCO4)n2)cc1	?	31.6µM*	?	i
Cc1ccc(CNC(=O)Cn2c(N3CCc4ccccc4C3)nc(C)cc2=O)cc1	?	?	?	i
COc1ccc(C(=O)N2CCC(N3C(=O)c4c(c(C)nn4-c4ccccc4)C3C3CC3)C2)cc1 (stereo not drawn)	·	44.7µM*	?	·
Fc1cccc(CN2CCO[C@@H](COc3ccccn3)[C@@H]2c2ccccc2)c1	·	?	35.5µM*	·
CN1CCN(c2ccc(-c3cn(C)c(=O)n4cc(CNc5ccccc5)nc34)cn2)CC1	-0.6%[70.6 µM]	70.8µM*	50.1µM*	i
O=C(Nc1cccc(Cl)c1)c1cnc2c(c1)N([S+](=O)([O-])c1cccnc1)CCC2	5.2%[70.6 µM]	100µM*	?	i
COc1ccccc1-c1cc(C(=O)NCc2cccc(C(F)(F)F)c2)nn2cnnc12	·	39.8µM*	?	·
CC(C)C[C@@H]1N[C@H](C(=O)NC(C)C)Cc2cn(Cc3ccccn3)c3cccc1c23	-12.4%[70.6 µM]	28.2µM*	44.7µM*	i
CCCC(=O)Nc1cc(C2CCCC2)nn1C	·	i	-1.7%[174 µM]	·
O=C1CCC2(CCN1CC1CC1)CCN(C(=O)c1ccc3c(c1)OCO3)CC2	-11.8%	-0.2%	-6.8%	?
SMILES	hNpr1 antagonist	HEK cytotox	3T3 cytotox	FLuc inh
CO[C@H]1[C@H](NC(=O)c2cc3ccccc3n2C)c2ccccc2C12CCNCC2	2.6%	35.5µM*	22.4µM*	i
O=C(NCCc1ccc(F)cc1)c1cc(-c2cccc(C(F)(F)F)c2)c2nncn2n1	·	?	-27.6%	·
C#CCNC(=O)[C@@H]1Cc2cn(Cc3nccn3C)c3cccc(c23)[C@H](CC(C)C)N1	1.6%[70.6 µM]	?	?	i
CNC(=O)c1cc(C2CC2)nc2c1c(C1CCN(C(=O)COC)C1)nn2C (stereo not drawn)	·	-1.7%	i	·
O=C(c1ccc(F)cc1)N1CCCC(C(=O)N2CCC(N3CCOCC3=O)CC2)C1 (stereo not drawn)	·	3.7%	-26.5%	·
O=C(c1ccc(F)cc1)N1Cc2[nH]cnc2C[C@H]1c1nc(-c2ccc(Cl)cc2)no1	-20.8%[70.6 µM]	?	?	i
COc1cccc(CN2CCc3nc(C(=O)NCC4CC4)oc3CC2)c1	-29.9%[70.6 µM]	?	?	i
Cc1cc(C)cc(C(=O)NC(Cc2ccccc2)C(=O)N2CCN(c3ccccn3)CC2)c1 (stereo not drawn)	-7.2%	?	?	i
COc1ccccc1CN1CC[C@H](c2nnc(Cc3c[nH]c4ccccc34)o2)C1	-0.8%[70.6 µM]	89.1µM*	?	i
COc1ccc(C(=O)N[C@H]2C[C@H]3C(=O)NC[C@@H](CCC(=O)NCc4ccccc4)N3C2)cc1	-8.0%	i	-14.4%	i
Cn1cccc1CN1CCC2(C1)C(=O)Nc1ccccc12 (stereo not drawn)	5.6%[70.6 µM]	?	100µM*	i
O=C(Cc1ccccc1)NC1CCCN(c2ccc3nnc(C4CC4)n3n2)C1 (stereo not drawn)	·	i	1.0%	·
COc1ccccc1C(=O)N1CCC2(CC1)COc1ccccc1CN2	5.7%[70.6 µM]	63.1µM*	?	i
Cc1ccccc1CN1CC2(COCC1=O)CN(c1ccc(C(F)(F)F)cn1)C2	-0.9%[70.6 µM]	89.1µM*	?	i
O=C(NCC1Cn2cccc2CN1Cc1ccccc1)c1ccc2cc[nH]c2c1 (stereo not drawn)	-11.7%	79.4µM*	?	i
COc1ccc(OCC2CC3(CCCCC3)CN2S(=O)(=O)c2c(C)noc2C)cc1 (stereo not drawn)	·	28.2µM*	-28.5%	·
O=C(c1ccncc1)N1CCCC(n2cc(-c3nc(-c4ccccc4)no3)nn2)C1 (stereo not drawn)	-29.3%	-29.7%	?	?
CNC(=O)c1cccc(-c2cnc3[nH]cc(CC(=O)N(C)C)c3c2)c1	4.8%[70.6 µM]	?	?	?
COc1ccc(-n2c(=O)c(C(=O)N3CCN(Cc4ccccc4)CC3)nc3cccnc32)cc1	·	-0.2%	-12.4%	·
Cc1ccccc1C(=O)N1CCCC(N2C(=O)c3c(c(C)nn3-c3ccccc3)C2C(C)C)C1 (stereo not drawn)	·	22.4µM*	39.8µM*	·
COc1ccc(CN2Cc3[nH]cnc3C[C@H]2c2nc(-c3ccncc3)no2)cc1	-26.4%[70.6 µM]	?	?	i
